The campaign covered roughly 39,000 compounds. About 1,500 (3.8%) were called active. The full list was thinned out, with actives kept by preference.

The experiment has as its system HSkMC (human skeletal muscle cells). As to the kind of experiment: cytotoxicity call (relative viability < 0.9). To be noted: 10 µM.
As for `O=C(C[C@H]1CC[C@@H](NC(=O)Cc2ccccn2)[C@H](CO)O1)NCCc1ccncc1`, the cytotoxicity call is “inactive”.
Turning to `C[C@@H]1CCCCO[C@H](CN(C)Cc2ccccc2)[C@H](C)CN([C@@H](C)CO)C(=O)c2cc(NC(=O)Nc3ccc(C(F)(F)F)cc3)ccc2O1`, the cytotoxicity call was “active”.
Regarding `C[C@@H]1CN([C@H](C)CO)C(=O)c2cc(NC(=O)Nc3cccc4ccccc34)ccc2O[C@@H]1CN(C)C(=O)NC1CCCCC1`, the cytotoxicity call was “inactive”.
The result for `C[C@H]1CN([C@@H](C)CO)C(=O)c2cccc(NC(=O)CCCCCC(=O)Nc3ccccc3N)c2O[C@@H]1CN(C)C(=O)Nc1ccccc1` reads “inactive”; that for `C[C@@H]1CN([C@H](C)CO)C(=O)c2cc(NC(=O)Nc3ccccc3)ccc2O[C@@H]1CN(C)Cc1ccc(-c2ccccc2)cc1`, “inactive”; that for `O=C(O)Cn1c(=O)n(CC(=O)O)c2ccccc21`, “inactive”.
For `C[C@H]1CN([C@@H](C)CO)C(=O)c2c(c3ccccc3n2C)-c2ccccc2CO[C@H]1CN(C)C(=O)Nc1cccc(C(F)(F)F)c1`, the cytotoxicity call was “inactive”.
Regarding `C[C@@H]1CN([C@H](C)CO)C(=O)c2cccc(NC(=O)Nc3ccc(C(F)(F)F)cc3)c2O[C@H]1CN(C)C(=O)Nc1cccc2ccccc12`, the cytotoxicity call is “inactive”.
The result for `COCC(=O)N1C[C@@H](C)[C@@H](OC)CN(C)C(=O)c2cc(NC(=O)c3ccc(OC)cc3)ccc2OC[C@@H]1C` reads “inactive”; that for `Cc1ccc(S(=O)(=O)Nc2ccc3c(c2)C(=O)N([C@H](C)CO)C[C@H](C)[C@H](CN(C)C(=O)Nc2ccc(F)cc2)OCCCC[C@H](C)O3)cc1`, “inactive”.
Then `C[C@@H]1O[C@@H](O[C@@H]2[C@@H](O)[C@@H](O[C@@H]3O[C@@H](CO)[C@H](O)[C@H]3O)[C@H](OC(=O)[C@]34CCC(C)(C)C[C@H]3C3=CC[C@H]5[C@@]6(C)C[C@H](O)[C@H](O[C@@H]7O[C@@H](C)[C@H](O)[C@@H](O[C@@H]8OC[C@@H](O)[C@H](O)[C@H]8O[C@@H]8O[C@H](CO)[C@@H](O)[C@H](O)[C@H]8O)[C@H]7O)[C@@](C)(CO)[C@@H]6CC[C@@]5(C)[C@]3(C)C[C@H]4O)O[C@H]2C)[C@H](O)[C@H](O)[C@H]1O`, with “inactive”; and `C[C@@H]1CN([C@@H](C)CO)C(=O)c2cc(-c3cccnc3)cnc2O[C@@H]1CN(C)Cc1ccc(-c2ccccc2)cc1`, with “inactive”.
Turning to `COc1ccc(S(=O)(=O)Nc2ccc3c(c2)C(=O)N([C@H](C)CO)C[C@@H](C)[C@@H](CN(C)Cc2ccncc2)O3)cc1`, the cytotoxicity call is “inactive”.
The result for `Oc1cccc(c1)/C/1=C/2\CC/C(=C(\c3cccc(c3)O)c3ccc([nH]3)/C(=C\3/C=CC(=N3)/C(=C\3/C=CC1=N3)c1cccc(c1)O)c1cccc(c1)O)N2` reads “active”.
Then `O=C(C[C@@H]1C[C@@H]2c3cc(NS(=O)(=O)c4ccc(F)cc4)ccc3O[C@@H]2[C@@H](CO)O1)N1CCOCC1`, with “inactive”; and `C[C@H]1CN([C@@H](C)CO)C(=O)Cc2cc(NC(=O)Nc3ccc4c(c3)OCO4)ccc2O[C@H]1CN(C)Cc1ccc(Cl)c(Cl)c1`, with “active”.
Then `C[C@@H]1CCCCO[C@@H](CN(C)CC2CC2)[C@@H](C)CN([C@H](C)CO)C(=O)c2cc(NC(=O)Nc3ccc(C(F)(F)F)cc3)ccc2O1`, with “inactive”; and `Cn1ncc2c1CCCC2=O`, with “inactive”.
As to `NC[C@@H](CO)Cc1ccsc1`, the cytotoxicity call was “inactive”.
Then `COc1ccc(NC(=O)N(C)C[C@H]2Oc3c(NC(=O)Nc4ccc(C(F)(F)F)cc4)cccc3C(=O)N([C@H](C)CO)C[C@@H]2C)cc1`, with “inactive”.
Then `C[C@@H]1CN([C@H](C)CO)C(=O)Cc2cc(NC(=O)Nc3ccc(F)cc3)ccc2O[C@H]1CN(C)Cc1ccc(C(F)(F)F)cc1`, with “active”.
Consider `COc1cc(C(=O)NCc2ccc(OCCN(C)C)cc2)cc(OC)c1OC.Cl`, for which the cytotoxicity call is “inactive”.
The result for `S=C(NCCCc1cnc[nH]1)NCCCN(Cc1ccc(Cl)c(Cl)c1)c1ccc(Br)cn1` reads “active”; that for `C[C@H](CO)N1C[C@H](C)[C@H](CN(C)C(=O)Cc2ccccc2)OCCCC[C@H](C)Oc2ccc(NC(=O)Nc3ccc(C(F)(F)F)cc3)cc2C1=O`, “inactive”.
Then `C[C@H](CO)N1C[C@H](C)[C@H](CN(C)Cc2ccc(Oc3ccccc3)cc2)Oc2ccc(NC(=O)Nc3ccccc3)cc2CC1=O`, with “inactive”; and `CC(C)NC(=O)N(C)C[C@H]1OCc2cn(nn2)CCCC(=O)N([C@H](C)CO)C[C@H]1C`, with “inactive”; and `O=C(CCCCC(=O)N/N=C/[C@H](O)[C@@H](O)[C@@H](O)[C@H](O)C(=O)O)NO`, with “inactive”.
`CC(C)(C)c1ccc(C(=O)Nc2cccc(C(F)(F)F)c2)cc1`: the cytotoxicity call is “inactive”.
The result for `C[C@H](CO)N1C[C@H](C)[C@@H](CN(C)Cc2ccc(Cl)c(Cl)c2)OCCCC[C@H](C)Oc2ccc(NS(=O)(=O)c3ccc(F)cc3)cc2C1=O` reads “inactive”.
Then `Cc1noc(C)c1NC(=O)Nc1ccc2c(c1)C(=O)N([C@@H](C)CO)C[C@H](C)[C@@H](CN(C)C(=O)Nc1ccc3c(c1)OCO3)OCCCC[C@H](C)O2`, with “inactive”; and `O=C(C[C@H]1C[C@@H]2c3cc(NC(=O)Nc4ccccc4F)ccc3O[C@@H]2[C@H](CO)O1)NCc1ccc(Oc2ccccc2)cc1`, with “active”; and `C[C@@H]1CCCCO[C@H](CN(C)Cc2ccc(C(=O)O)cc2)[C@@H](C)CN([C@@H](C)CO)C(=O)c2cc(NC(=O)Nc3cccc4ccccc34)ccc2O1`, with “inactive”.
As to `Brc1ccc2nc(N3CCCN(Cc4ccccc4)CC3)nc(NC3CCN(Cc4ccccc4)CC3)c2c1`, the cytotoxicity call is “active”.
The result for `Cc1ccc(S(=O)(=O)Nc2ccc3c(c2)C(=O)N([C@H](C)CO)C[C@H](C)[C@H](CN(C)C(=O)Nc2cccc4ccccc24)OCCCC[C@H](C)O3)cc1` reads “active”; that for `C[C@H](CO)N1C[C@H](C)[C@@H](CN(C)Cc2ccccc2)OCCCC[C@H](C)Oc2ccc(NC(=O)Nc3cccc4ccccc34)cc2C1=O`, “active”.
For `COc1cccc2c1C(=O)c1c(O)c3c(c(O)c1C2=O)C[C@@](O)(C(=O)CO)C[C@@H]3O[C@H]1C[C@H](N)[C@@H](O)[C@H](C)O1`, the cytotoxicity call was “inactive”.
As for `CNC[C@@H]1OCCCC[C@H](C)Oc2ccc(NS(=O)(=O)c3cn(C)cn3)cc2C(=O)N([C@@H](C)CO)C[C@H]1C`, the cytotoxicity call was “inactive”.
In the case of `O=C(C[C@@H]1C=C[C@@H](NC(=O)c2cccc(F)c2)[C@H](CO)O1)NCCN1CCCC1`, the cytotoxicity call was “inactive”.
The result for `C[C@H](CO)N1C[C@H](C)[C@@H](CN(C)C(=O)Nc2ccc(F)cc2)Oc2c(NS(=O)(=O)c3cn(C)cn3)cccc2C1=O` reads “inactive”.
The result for `COc1ccc(S(=O)(=O)N(C)C[C@@H]2OCCCC[C@@H](C)Oc3ccc(NS(=O)(=O)c4cn(C)cn4)cc3C(=O)N([C@@H](C)CO)C[C@H]2C)cc1` reads “inactive”.
The result for `C[C@@H]1CC[C@@]2(OC1)O[C@H]1C[C@H]3[C@H]4C[C@@H](O)[C@H]5C[C@@H](O[C@@H]6O[C@H](CO)[C@H](O[C@@H]7O[C@H](CO)[C@@H](O)[C@H](O[C@@H]8OC[C@@H](O)[C@H](O)[C@H]8O)[C@H]7O[C@@H]7O[C@H](CO)[C@@H](O)[C@H](O)[C@H]7O)[C@H](O)[C@H]6O)[C@H](O)C[C@]5(C)[C@@H]4CC[C@]3(C)[C@H]1[C@@H]2C` reads “inactive”.
For the molecule `O=C1CN(S(=O)(=O)Cc2ccccc2)C[C@@H]2[C@@H](c3ccc(C#Cc4ccc(F)cc4)cc3)[C@H](CO)N12`, the cytotoxicity call was “inactive”.
Then `C[C@@H]1CN([C@H](C)CO)C(=O)c2cc(NC(=O)Nc3ccc(C(F)(F)F)cc3)ccc2O[C@@H](C)CCCCO[C@H]1CN(C)Cc1ccc(Cl)c(Cl)c1`, with “inactive”.
